Usually inhibition stands for the relative decrease from the control value, in per cent.

SMILES strings stand for the structures. Screen size: about 290,000 compounds; about 890 (0.31%) were called active. Cut-off read from the data, not from the text of the source: active = inhibition mostly above about 52% (no sharp cut-off); inactive = mostly below about 76%. Many of the other results were omitted from the sample, so actives are more common in it than they were.

The assay in a line: cell-free HIV fusion peptide-binding blockers – biochemical, uHTS, fluorescence dequenching, primary screen (AID 1986). The following applies: 30 min, stronger effect = higher value.
The mark [1] stands for this setting: measured here: repeat confirmation average inhibition, at 18.6 µM.

In the case of `N#Cc1cc(C(=O)c2cc(F)ccc2O)cn(-c2nccs2)c1=O`, the inhibition (at 20 µM) is 151% (inactive). `N#CC1=C(N)OC2=C(CC/C2=C\c2ccc(F)cc2)C1c1ccc(F)cc1` (stereo not drawn): the inhibition reads like this: (at 20 µM) 73.8% (inactive); under setting [1], 40.5%.

Consider `O=C(N/N=C/c1cc(Br)cc(Br)c1O)c1cccc(S(=O)(=O)N2CCOCC2)c1`, for which the inhibition reads like this: (at 20 µM) 80.2% (active); under setting [1], 53.2%. For the molecule `Cc1ccc(/C=C2\SC(=S)N(Cc3ccccc3)C2=O)o1`, the inhibition (at 20 µM) was -3.6% (inactive). With `CC(=O)NN1C(=O)c2ccccc2NC1c1ccc(N(C)C)cc1` (stereo not drawn), the inhibition (at 20 µM) is -0.9% (inactive).

In the case of `O=C1c2cccc3c(N4CCCCC4)ccc(c23)C(=O)N1c1ccccc1O`, for the setting “at 20 µM”, the inhibition was 100% (active).

With `Cc1snc(SCc2cccc(Cl)c2)c1C#N`, the inhibition (at 20 µM) was -1.1% (inactive). Still for that read-out and setting: as for `Cc1ccccc1-n1ncc2c1CC(C)(C)CC2NC(=O)CCCN1CCCC1=O` (stereo not drawn), the figure is 0.2% (inactive); as for `COc1cc(C=C(c2nc3ccccc3s2)c2nc3ccccc3s2)ccc1O`, 8.2% (inactive); as for `O=c1ccc(C(F)(F)F)cn1Cc1cc(=O)n2cc(Br)ccc2n1`, 1.6% (inactive).

Turning to `Cc1ccc(N=C2NC(=O)/C(=C/c3cn(C)c4ccccc34)S2)cc1C`, the inhibition is 74.7% (active) (at 20 µM) and 73.2% under setting [1]. On the same counts, the results for `Cc1ccc(C)c(N2C(=N)S/C(=C\c3ccc(-c4ccccc4C(=O)O)o3)C2=O)c1` are 52.1% (inactive) and 18.9%. Take `Oc1oc(-c2ccccc2Br)nc1C=Nc1ccc(Br)cn1`: the inhibition (at 20 µM) was -0.2% (inactive). On the same count and under the same terms, as for `O=[N+]([O-])c1cc(/C=N\Nc2nc(-c3ccccc3)cs2)ccc1O`, the figure is 33.1% (inactive); as for `Oc1ccc(N=C/C=C/c2ccc(Br)cc2)cc1-c1nc2ccccc2s1`, 64.1% (active). Consider `CCCCCCn1c(=O)[nH]c2nc3cc(N)c(C)cc3nc2c1=O`, for which the inhibition (at 20 µM) was 38.8% (inactive). For the molecule `O=C(OCCN1C(=O)c2cccc3c(N4CCOCC4)ccc(c23)C1=O)c1ccc(Cl)cc1`, for the setting “at 20 µM”, the inhibition was 149% (inactive). In the case of `Cc1cccn2c(=O)c(/C=C3\SC(=S)NC3=O)c(NCCCN3CCOCC3)nc12`, the inhibition is, setting by setting: (at 20 µM) 75.8% (inactive); under setting [1], 7.4%. Take `Cc1ccc(C)c(C(=O)CSc2nc3ccccc3c(=O)[nH]2)c1`: the inhibition (at 20 µM) is 1.9% (inactive).

Consider `COc1ccc(/C=C2\SC(c3ccc(C)cc3)=NC2=O)cc1OC`, for which the inhibition by setting is: (at 20 µM) 97.6% (active); under setting [1], 176%. Turning to `CCOC(=O)c1cccc(NC(=O)CCn2nc(C)c(S(=O)(=O)N3CCCCC3)c2C)c1`, the inhibition (at 20 µM) is -0.9% (inactive). Turning to `COc1ccccc1-c1c(C(F)(F)F)oc2cc(OCC(=O)Nc3ccccc3C(F)(F)F)ccc2c1=O`, the inhibition (at 20 µM) was 3.1% (inactive). Same read-out and setting: the figure for `O=c1c(-c2ccccc2)coc2c(CN3CCCCC3)c(O)ccc12` is 0.2% (inactive); for `CCO/C(C)=C1/SC(=S)NC1=O` it is -1% (inactive).

`CCCCN(CCCC)C(=O)c1cc2ccccc2c(=O)o1`: the inhibition (at 20 µM) is -1.7% (inactive). Consider `COc1ccc(CC(=O)Nc2c3c(nn2-c2cccc(Cl)c2)CS(=O)(=O)C3)cc1`, for which the inhibition (at 20 µM) was -2% (inactive).

Regarding `Cc1cc[n+](-c2[nH]c(=O)sc2/C=N/NC([S-])=Nc2ccccc2)cc1C`, where the note is “at 20 µM”, the inhibition was 36% (inactive). The same measure, in the same setting: as for `NS(=O)(=O)c1ccc(Nc2nc3ccccc3nc2NS(=O)(=O)c2cccc([N+](=O)[O-])c2)cc1`, the figure is 69.6% (active); as for `O=C(/C=C/c1ccco1)Nc1cccnc1Cl`, 7.4% (inactive).

Regarding `Cc1cccc(C)c1-n1cccc1/C=C1/C(=N)N2C(=NC1=O)SN=C2S(C)(=O)=O`, the inhibition (at 20 µM) was 68.4% (active). Consider `O=C(CN1CCN(c2ccccc2)CC1)N1CCc2[nH]c3ccccc3c2C1`, for which, for the setting “at 20 µM”, the inhibition was 2% (inactive).

Consider `CC1=CN2C(=N)/C(=C/c3ccc(C)o3)C(=O)N=C2S1`, for which, where the note is “at 20 µM”, the inhibition was 5.4% (inactive). With `CCN1CC=C2C(C#N)=C(N)C(C#N)(C#N)[C@H](c3cccc(OC)c3OC)[C@H]2C1`, where the note is “at 20 µM”, the inhibition was 61.5% (active). Still for that read-out and setting: as for `COc1ccc(OC)c(C2C3CN(C(C)C)CC=C3C(C#N)=C(N)C2(C#N)C#N)c1` (stereo not drawn), the figure is -0.5% (inactive); as for `CC(C)(C)NC(=O)CSc1ccc(C(C)(C)C)cc1`, -2.2% (inactive). The same measure, in the same setting: the figure for `Cc1ccc(/C=C2\Oc3c(ccc(O)c3CN3CCN(CCO)CC3)C2=O)cc1` is 35.2% (inactive); for `O=C(COC(=O)c1cc[n+]([O-])cc1)Nc1ccc(SC(F)F)cc1` it is 2.4% (inactive). Still for that read-out and setting: the figure for `CC(C)CNC(=S)N(CCN(C)C)Cc1cc2cc3c(cc2[nH]c1=O)OCO3` is -2.4% (inactive). With `CCCCCC(=O)NC(=S)Nc1ccc2oc(=O)ccc2c1`, for the setting “at 20 µM”, the inhibition was -0.3% (inactive). `CCOC(=O)c1c(-c2ccccc2)csc1NC(=O)/C(C#N)=C/c1ccc(O)c(OC)c1`: the inhibition runs as follows: (at 20 µM) 78.2% (active); under setting [1], 53.4%. For `Cc1cc(-c2ccc(Cl)s2)n[nH]1`, the inhibition (at 20 µM) was 0% (inactive). On the same count and under the same terms, the figure for `Clc1ccc(/C=N/NC2=Nc3cccc4cccc2c34)cc1` is 43.5% (inactive); for `O=C(OCCN1C(=O)c2cccc3c(N4CCOCC4)ccc(c23)C1=O)c1ccc(Cl)cc1Cl` it is 151% (inactive). On to `Cc1ccc(Nc2nc(N)c([N+](=O)[O-])c(N3CCOCC3)n2)cc1`, for which, for the setting “at 20 µM”, the inhibition is -3.1% (inactive). In the case of `CC12CC3CC(C)(C1)CC(C(=O)NC1=NCCS1)(C3)C2`, the inhibition (at 20 µM) is -1.5% (inactive). The same measure, in the same setting: as for `CCCCC[C@H](O)/C=C/[C@H]1C=CC(=O)[C@@H]1C/C=C\CCCC(=O)O`, the figure is 52.4% (active).

Consider `CCCCC[C@H](O)/C=C/[C@@H]1[C@@H](C/C=C\CCCC(=O)O)[C@@H](O)C[C@H]1O`, for which the inhibition (at 20 µM) was -0.8% (inactive). Still for that read-out and setting: the figure for `CCOC(=O)c1ccc(NC(=O)c2ccc(CN3CCOCC3)cc2)cc1` is -0.8% (inactive); for `CCN1CCN(c2cc(N3CCN(C(=O)c4ccco4)CC3)c3c4c(onc24)-c2ccccc2C3=O)CC1` it is 10.6% (inactive). As to `CCCCC1=CC2=CC(=O)C(C)(OC(=O)CCc3ccccc3)C(=O)C2=CO1` (stereo not drawn), for the setting “at 20 µM”, the inhibition is 41.7% (inactive). For the molecule `CC(C)=C1C(=O)NN(c2cccc(Cl)c2)C1=O`, the inhibition reads like this: (at 20 µM) 60% (inactive); under setting [1], 0.7%.

With `CCNc1nc(-c2cc(C)n(Cc3ccco3)c2C)cs1`, the inhibition runs as follows: (at 20 µM) 59.6% (inactive); under setting [1], 0.3%.

Regarding `O=C(O)Cn1c2c(c3ccccc31)CCCC2`, the inhibition (at 20 µM) was -3.7% (inactive). As for `Cc1nc2c(C(=O)NCc3ccccc3Cl)c[nH]n2c(=O)c1Cl`, the inhibition (at 20 µM) was 49.3% (inactive). In the case of `CCOC(=O)C(C)N1C(=O)S/C(=C\c2ccc(-c3ccccc3C(=O)O)o2)C1=O` (stereo not drawn), the inhibition (at 20 µM) was 22.7% (inactive). For `COc1cccc(/C=C2\Oc3cc(OCC(=O)N4Cc5ccccc5C[C@H]4C(=O)O)ccc3C2=O)c1`, the inhibition was 64.4% (inactive) (at 20 µM) and 40.9% under setting [1]. Consider `CCn1c(=O)c2c(nc3n2CCCN3CCc2ccc(OC)c(OC)c2)n(C)c1=O`, for which the inhibition (at 20 µM) is -0.3% (inactive). Same read-out and setting: the figure for `Cc1ccccc1-c1cc(=O)c2c(O)cccc2o1` is -1.7% (inactive); for `COC(=O)c1ccc2c(c1)C(C)(C)C(/C=C/c1ccc(O)cc1)=[N+]2C` it is 111% (active); for `CCOc1ccc(-n2c(C)cc(/C=C3/C(=N)N4C(=NC3=O)SN=C4S(C)(=O)=O)c2C)cc1` it is 66.6% (active). For `O=C(O)CCNc1cc(N2CCN(C(=O)c3ccco3)CC2)c2noc3c2c1C(=O)c1ccccc1-3`, the inhibition (at 20 µM) was 54.7% (active). For `CCNc1ccc(Br)cc(C(=O)/C=C/c2ccc(Cl)cc2Cl)c1=O`, the inhibition by setting is: (at 20 µM) 63.3% (inactive); under setting [1], 13.7%. Turning to `O=C(NN=C1CCN(Cc2ccccc2)CC1)c1cc(Br)ccc1O`, for the setting “at 20 µM”, the inhibition is 7.6% (inactive). Consider `N#C/C(=C\c1ccc(N2CCOCC2)o1)C(=O)NCC1CCCO1` (stereo not drawn), for which the inhibition (at 20 µM) is 118% (active) and the inhibition under setting [1] was determined as 68%.

In the case of `Cc1onc(-c2ccccc2)c1-c1csc(N/N=C/c2ccccc2)n1`, under “at 20 µM”, the inhibition is -1.5% (inactive). Take `COc1ccccc1C(CNc1nc(C(F)(F)F)nc2ccccc12)N(C)C` (stereo not drawn): the inhibition (at 20 µM) is 1.8% (inactive). The same measure, in the same setting: the figure for `CCN(CC)S(=O)(=O)c1cc(NS(=O)(=O)c2cccc(C(=O)O)c2)ccc1C` is 1.4% (inactive). For the molecule `O=C1S/C(=C/c2ccccc2)C(=O)N1CC(O)Cn1c2ccccc2c2ccccc21` (stereo not drawn), the inhibition (at 20 µM) is -0.1% (inactive). For the molecule `O=C(/C=C/c1ccco1)Nc1cccc(C(=O)Nc2ccccc2C(=O)O)c1`, the inhibition reads like this: (at 20 µM) 58.9% (inactive); under setting [1], 49.8%.

Turning to `O=C1/C(=C/C=C/c2ccccc2)Oc2c1ccc(O)c2CN1CCN(CCO)CC1`, for the setting “at 20 µM”, the inhibition is 128% (inactive). Regarding `CCOc1ccc(NC(=O)CN2CCN(C3c4ccccc4-c4ccccc43)CC2)cc1`, the inhibition (at 20 µM) was 0.9% (inactive). Consider `O=C(O)c1nn(-c2cccc(Cl)c2)c(=O)cc1O`, for which the inhibition (at 20 µM) is 24.3% (inactive). On the same count and under the same terms, the figure for `COc1ccc(Cl)cc1Nc1nc(C)nc2c1nnn2Cc1ccccc1` is -1% (inactive); for `Cc1cc[n+](-c2nc3ccccc3nc2[N-]S(=O)(=O)c2ccccc2)cc1` it is 12.1% (inactive); for `Cc1ccc(N2C(=O)c3ccc(C(=O)O)cc3C2=O)c(C)c1` it is -0.3% (inactive). The same measure, in the same setting: as for `NC(=O)CC1Nc2cccc3cccc(c23)NC1=O` (stereo not drawn), the figure is 57.4% (active); as for `Cc1ccc(-n2cccc2/C=C2/C(=N)N3C(=NC2=O)SN=C3S(C)(=O)=O)cc1`, 77.1% (active). Take `Cc1cc(Nc2ccccc2)n(C(=O)c2ccccc2)n1`: the inhibition (at 20 µM) is -3% (inactive).

Regarding `COc1cc(OC)c(OC)cc1/C=C1\Oc2cc(OCC(=O)N3Cc4ccccc4C[C@H]3C(=O)O)ccc2C1=O`, the inhibition (at 20 µM) was 123% (active) and the inhibition under setting [1] was 106%.

For `CC(C)c1ccc(S(=O)(=O)/N=C2/C=CC(=O)c3ccccc32)cc1`, the inhibition (at 20 µM) was 3.8% (inactive).

For the molecule `COCCN1C(=O)/C(=C/c2ccc(N3CCCC3)cc2C)SC1=S`, the inhibition (at 20 µM) is 147% (inactive). Consider `CCCCCCCCCCCCCCCC[n+]1ccc(C(N)=O)cc1`, for which the inhibition (at 20 µM) is -14.2% (inactive).

`C=CCNCCCCOc1ccccc1-c1ccccc1`: the inhibition (at 20 µM) was -2% (inactive). For `O=S(=O)(O)c1cccc(N=Nc2c(O)ccc3ccccc23)c1`, the inhibition (at 20 µM) was 10.9% (inactive). The same measure, in the same setting: as for `O=C(O)CN1C(=O)/C(=C\c2ccccc2OCc2ccc(Cl)cc2)SC1=S`, the figure is 45.9% (inactive). The same measure, in the same setting: the figure for `Nc1ccc2c(c1)C/C(=C/c1ccco1)C2=O` is 73.6% (active). Still for that read-out and setting: the figure for `CCOC(=O)C1=C(N)n2c(s/c(=C\c3cccs3)c2=O)=C(C(=O)OCC)C1c1cccs1` (stereo not drawn) is 3.8% (inactive). Take `CCOc1cc2c(cc1/C=C/c1noc(C)c1[N+](=O)[O-])OC(C)C2` (stereo not drawn): the inhibition reads like this: (at 20 µM) 97.9% (active); under setting [1], 62.4%.

The values are drawn from PubChem BioAssay AID1986 (Sanford-Burnham Center for Chemical Genomics, 2009).
